Laboratory results reported in a collection of fitness landscapes (doi:10.1016/j.celrep.2020.107928).
Over roughly 81,000 sequences, “one-hybrid fitness for binding NBS DNA” has its median near -0.1; the highest 2% begin near 0.36. For the sample, the highest values were picked, then their nearest neighbours and some sequences at random.

B1: Caulobacter ParB omega fusion; a variant is named by its letters at X, in order, B8GW30 (parent)
chain: MESVVVGEPGMSEGRRGLGRGLSALLGEVDAAPAQAPGEQLGGSREAPIEILQRNPDQPRRTFREEDLEDLSNSIREKGVLQPILVRPSPDTAGEYQIVAGERAWRAAQRAGLKTVPIMVRELDDLAVLEIGIIENVQRADLNVLEEALSYKVLMEKFERTQENIAQTIGKSXSHVANXMRLLXLPDEVQSYLVSGELTAXHARAIAAAADPVALAKQIIEGGLSVRETEALARKAPNLSAGKSKGGRPPRVKDTDTQALESDLSSVLGLDVSIDHRGSTGTLTITYATLEQLDDLCNRLTRGI

Variants of: B1
Test: one-hybrid fitness for binding NBS DNA (the Noc-binding site; scaled: cognate 1, non-cognate 0); higher = stronger binding
Settings: with NBS DNA site
Summary of the method: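 In E. coli USO, a HIS3 reporter with its site placed 19 bp from the promoter was used to select Caulobacter ParB variants randomised at four specificity codons. Growth lasted 48 hours at 37°C on histidine-free M9 containing 0.1 mM IPTG and 5 mM 3-AT. Fitness was taken as the log change in variant-to-wild-type read ratio from Illumina sequencing of pre- and post-selection plasmids, rescaled between the non-cognate and cognate sites.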

Row | Variant | one-hybrid fitness for binding NBS DNA
1 | LTSP | ≤ 0.2
2 | DSLM | ≤ 0.2
3 | GRHR | ≤ 0.2
4 | VANW | ≤ 0.2
5 | RFPW | ≤ 0.2
6 | RCCM | ≤ 0.2
7 | PGLH | ≤ 0.2
8 | CHHR | ≤ 0.2
9 | QRYL | ≤ 0.2
10 | QRKL | 0.367
11 | QRVL | ≤ 0.2
12 | FRYF | ≤ 0.2
13 | INML | ≤ 0.2
14 | RHHS | 0.443
15 | RHRS | 0.585
16 | RHNH | ≤ 0.2
17 | RHRD | ≤ 0.2
18 | RHDS | ≤ 0.2
19 | RHHN | ≤ 0.2
20 | RHHD | ≤ 0.2
21 | RHWS | ≤ 0.2
22 | RHRN | ≤ 0.2
23 | RHIS | ≤ 0.2
24 | RHYS | 0.376

Row | Variant | one-hybrid fitness for binding NBS DNA
25 | RHNS | 0.505
26 | MVLT | ≤ 0.2
27 | QIMY | ≤ 0.2
28 | AMWR | ≤ 0.2
29 | RYEA | ≤ 0.2
30 | SMFC | ≤ 0.2
31 | RFVV | ≤ 0.2
32 | KGDK | ≤ 0.2
33 | QRAY | 0.516
34 | QRFY | 0.392
35 | QCAY | 0.21
36 | QSFY | ≤ 0.2
37 | QSAY | ≤ 0.2
38 | QCFY | 0.213
39 | PAFP | ≤ 0.2
40 | VCPS | ≤ 0.2
41 | MCMN | ≤ 0.2
42 | DHRV | ≤ 0.2
43 | QCTQ | ≤ 0.2
44 | QSTM | ≤ 0.2
45 | QRTQ | 0.437
46 | QSTQ | ≤ 0.2
47 | QRTF | 0.294
48 | QRTS | 0.685

Row | Variant | one-hybrid fitness for binding NBS DNA
49 | QRTG | 0.356
50 | QRTV | 0.412
51 | QRTM | 0.414
52 | QCTM | ≤ 0.2
53 | QPTV | ≤ 0.2
54 | QCTV | ≤ 0.2
55 | ATLR | ≤ 0.2
56 | IYRI | ≤ 0.2
57 | AKFY | ≤ 0.2
58 | IYLA | ≤ 0.2
59 | KPSG | ≤ 0.2
60 | GTKT | ≤ 0.2
61 | SIIE | ≤ 0.2
62 | QPTC | ≤ 0.2
63 | QRTP | 0.263
64 | QPTH | ≤ 0.2
65 | QRTD | 0.259
66 | QRTC | 0.395
67 | QCTC | ≤ 0.2
68 | QRTN | 0.429
69 | QPTK | ≤ 0.2
70 | QRTK | 0.414
71 | QRTH | 0.57
72 | QCTK | ≤ 0.2

Row | Variant | one-hybrid fitness for binding NBS DNA
73 | QCTH | 0.295
74 | LCDV | ≤ 0.2
75 | ANGR | ≤ 0.2
76 | WTTR | ≤ 0.2
77 | MSHC | 0.26
78 | SNER | ≤ 0.2
79 | FAVS | ≤ 0.2
80 | FHLT | ≤ 0.2
81 | EFTH | ≤ 0.2
82 | QRTY | 0.519
83 | EFTN | 0.392
84 | QPTY | ≤ 0.2
85 | EFTS | ≤ 0.2
86 | QCTY | 0.225
87 | PRAG | ≤ 0.2
88 | GACS | ≤ 0.2
89 | RKMH | 0.214
90 | RLMR | 0.341
91 | RTMN | ≤ 0.2
92 | RCMR | 0.461
93 | RHMR | 0.368
94 | RHMN | ≤ 0.2
95 | RKMP | ≤ 0.2
96 | RTMR | 0.503

Row | Variant | one-hybrid fitness for binding NBS DNA
97 | RPMR | ≤ 0.2
98 | RHMP | ≤ 0.2
99 | RKMR | 0.577
100 | RTMP | ≤ 0.2
101 | SFRE | ≤ 0.2
102 | NGWG | ≤ 0.2
103 | SIAC | ≤ 0.2
104 | KQGK | ≤ 0.2
105 | IDPS | ≤ 0.2
106 | ICRN | ≤ 0.2
107 | NDES | ≤ 0.2
108 | PLNE | ≤ 0.2
109 | RGAY | ≤ 0.2
110 | IIPP | ≤ 0.2
111 | THSS | ≤ 0.2
112 | NHMG | ≤ 0.2
113 | RSMR | 0.369
114 | RAMR | 0.341
115 | RQMP | ≤ 0.2
116 | RQMR | 0.385
117 | RIMR | 0.319
118 | RQMD | ≤ 0.2
119 | RRMQ | 0.253
120 | RRMF | ≤ 0.2

Row | Variant | one-hybrid fitness for binding NBS DNA
121 | RRMR | 0.723
122 | VAIA | ≤ 0.2
123 | LTDL | ≤ 0.2
124 | HGGT | ≤ 0.2
125 | AFTK | ≤ 0.2
126 | SQEG | ≤ 0.2
127 | CATP | ≤ 0.2
128 | LHPG | ≤ 0.2
129 | CDGK | ≤ 0.2
130 | SSSM | ≤ 0.2
131 | GDDT | ≤ 0.2
132 | QKAG | ≤ 0.2
133 | QKFT | 0.366
134 | QKAT | 0.543
135 | QKAC | ≤ 0.2
136 | QKFS | 0.277
137 | QKFF | ≤ 0.2
138 | SHPD | ≤ 0.2
139 | QKML | ≤ 0.2
140 | HTHP | ≤ 0.2
141 | RGSE | ≤ 0.2
142 | SGGC | ≤ 0.2
143 | TILG | ≤ 0.2
144 | LRDT | ≤ 0.2

Row | Variant | one-hybrid fitness for binding NBS DNA
145 | RTGI | ≤ 0.2
146 | RYVH | ≤ 0.2
147 | RYVC | ≤ 0.2
148 | RYKN | 0.218
149 | RYKD | ≤ 0.2
150 | RYKC | 0.367
151 | RYKS | 0.57
152 | RYKP | ≤ 0.2
153 | RYYC | ≤ 0.2
154 | RYKH | 0.396
155 | KHNS | ≤ 0.2
156 | NLKT | ≤ 0.2
157 | YEHY | ≤ 0.2
158 | ADVD | ≤ 0.2
159 | SIIV | ≤ 0.2
160 | DVHC | ≤ 0.2
161 | VIQR | ≤ 0.2
162 | YNMS | ≤ 0.2
163 | QKDY | ≤ 0.2
164 | QTRY | 0.685
165 | QLYY | ≤ 0.2
166 | QTYY | 0.262
167 | QCRY | 0.637
168 | QKYY | ≤ 0.2

Row | Variant | one-hybrid fitness for binding NBS DNA
169 | QKRY | 0.518
170 | QLRY | 0.451
171 | QLDY | ≤ 0.2
172 | QTWY | ≤ 0.2
173 | QCYY | 0.275
174 | QPRY | ≤ 0.2
175 | GQTS | ≤ 0.2
176 | PQAC | ≤ 0.2
177 | GTQM | ≤ 0.2
178 | HAAV | ≤ 0.2
179 | KEKL | ≤ 0.2
180 | GHAV | ≤ 0.2
181 | VLHR | ≤ 0.2
182 | PYWE | ≤ 0.2
183 | HKSN | ≤ 0.2
184 | MTAW | ≤ 0.2
185 | VLNA | ≤ 0.2
186 | TGSV | ≤ 0.2
187 | QAFY | 0.396
188 | QAYY | ≤ 0.2
189 | QIYY | ≤ 0.2
190 | QIRY | 0.378
191 | QAFN | ≤ 0.2
192 | QMYY | ≤ 0.2

Row | Variant | one-hybrid fitness for binding NBS DNA
193 | QADY | ≤ 0.2
194 | QMDY | ≤ 0.2
195 | QAAY | ≤ 0.2
196 | QARY | 0.499
197 | QMRY | 0.566
198 | QIHY | ≤ 0.2
199 | WTQT | ≤ 0.2
200 | RKML | ≤ 0.2
201 | FQSI | ≤ 0.2
202 | MFAL | ≤ 0.2
203 | SWRR | ≤ 0.2
204 | QHDY | ≤ 0.2
205 | QHRY | 0.488
206 | QSRY | 0.505
207 | QSDY | ≤ 0.2
208 | QSYY | ≤ 0.2
209 | QHYY | ≤ 0.2
210 | YIRY | ≤ 0.2
211 | KRNT | 0.617
212 | NRDT | ≤ 0.2
213 | NRNT | ≤ 0.2
214 | KRDT | 0.421
215 | DRDT | ≤ 0.2
216 | KCNT | 0.207

Row | Variant | one-hybrid fitness for binding NBS DNA
217 | MDAV | ≤ 0.2
218 | TRPC | ≤ 0.2
219 | QKTD | ≤ 0.2
220 | QHTS | 0.372
221 | QKTN | ≤ 0.2
222 | QHTP | ≤ 0.2
223 | QMTD | ≤ 0.2
224 | QKTS | 0.475
225 | QMTS | 0.403
226 | QSTS | 0.364
227 | QCTS | 0.458
228 | QMTH | ≤ 0.2
229 | QHTN | ≤ 0.2
230 | QPTS | ≤ 0.2
231 | IAMY | ≤ 0.2
232 | QCIF | ≤ 0.2
233 | PRQG | ≤ 0.2
234 | VKPT | ≤ 0.2
235 | YCVL | ≤ 0.2
236 | DHNQ | ≤ 0.2
237 | SNYG | ≤ 0.2
238 | PCIT | ≤ 0.2
239 | NGMR | ≤ 0.2
240 | RLHW | ≤ 0.2

Row | Variant | one-hybrid fitness for binding NBS DNA
241 | LRLN | ≤ 0.2
242 | RGQR | ≤ 0.2
243 | QHGN | ≤ 0.2
244 | QHPR | 0.248
245 | QHRN | 0.334
246 | QHIR | 0.352
247 | QHRR | 0.989
248 | QHYR | 0.471
249 | QHGR | 0.546
250 | QHHQ | ≤ 0.2
251 | QHGD | ≤ 0.2
252 | QHWR | 0.363
253 | QHHN | ≤ 0.2
254 | QHHR | 0.571
255 | IYTG | ≤ 0.2
256 | QEPT | ≤ 0.2
257 | QKVW | ≤ 0.2
258 | HKNP | ≤ 0.2
259 | NTTN | ≤ 0.2
260 | VWNG | ≤ 0.2
261 | CAIM | ≤ 0.2
262 | PVVW | ≤ 0.2
263 | YKVT | ≤ 0.2
264 | VSTT | ≤ 0.2

Row | Variant | one-hybrid fitness for binding NBS DNA
265 | QLTP | ≤ 0.2
266 | QCTT | 0.486
267 | QLTS | 0.307
268 | QSTT | 0.403
269 | QSTN | ≤ 0.2
270 | QSTH | ≤ 0.2
271 | QMTQ | ≤ 0.2
272 | QMTL | ≤ 0.2
273 | QMTT | 0.463
274 | QPTT | ≤ 0.2
275 | QITT | 0.314
276 | QLTT | 0.393
277 | LYGT | ≤ 0.2
278 | ACDR | ≤ 0.2
279 | DHGS | ≤ 0.2
280 | GRAP | ≤ 0.2
281 | MVHG | ≤ 0.2
282 | SQHN | ≤ 0.2
283 | QTTY | 0.301
284 | QTTT | 0.603
285 | QKTP | ≤ 0.2
286 | QKTM | ≤ 0.2
287 | QATT | 0.379
288 | DRTT | ≤ 0.2

Row | Variant | one-hybrid fitness for binding NBS DNA
289 | QKTT | 0.56
290 | QRTT | 0.759
291 | QATD | ≤ 0.2
292 | QNTT | ≤ 0.2
293 | QTTG | ≤ 0.2
294 | QATH | ≤ 0.2
295 | ERNT | ≤ 0.2
296 | SKLS | ≤ 0.2
297 | CYAV | ≤ 0.2
298 | RIEC | ≤ 0.2
299 | GTHW | ≤ 0.2
300 | QHTY | ≤ 0.2
301 | QHTT | 0.412
302 | QHTM | ≤ 0.2
303 | KWAC | ≤ 0.2
304 | TYFR | ≤ 0.2
305 | RREI | ≤ 0.2
306 | RRVI | ≤ 0.2
307 | RCKI | ≤ 0.2
308 | RRRI | 0.451
309 | RRYI | ≤ 0.2
310 | RRKI | 0.607
